Here are results for seven molecules from PubChem BioAssay.

Assay [1] is described as follows: compound effects on lung adenocarcinoma cell viability – A549, calcein-AM fluorescence, 48 h, basal, profiling panel (AID 1162). Further: test concentration not given here. The following applies: higher = more signal.
The nature of assay [2]: compound effects on differentiated 3T3-L1 adipocyte viability – cell-based, 3T3-L1 adipocytes, calcein-AM fluorescence, 48 h, basal, profiling panel (AID 1163). Further: test concentration not given here. The following applies: 3T3-L1 adipocytes viability, higher = more signal.
Assay [3] can be described thus: compound effects on hepatocellular carcinoma cell viability – HepG2, calcein-AM fluorescence, 48 h, basal, profiling panel (AID 1164). Further: test concentration not given here. Particulars: higher = more signal.
Assay [4] in a line: compound effects on multiple myeloma cell viability – MM1S, calcein-AM fluorescence, 48 h, basal, profiling panel (AID 1165).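 Further: viability of MM1S multiple myeloma cells under basal unstimulated conditions; test concentration not given here.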 The following applies: higher = more signal.
Assay [5] in a line: calcein-AM signal in unstimulated myeloma cells – cell-based, calcein-AM fluorescence, 48 h, PK04 Diversity Set, profiling panel (AID 1166).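 Further: cells grown under basal conditions without added stimulus; test concentration not given here.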 The following applies: RPMI8226 myeloma viability, higher = more signal.
Assay [6] is described as follows: JC-1 mitochondrial signal, unstimulated HepG2 cells – cell-based, JC-1 fluorescence, 24 h, 100 nL compound, profiling panel (AID 1167). Further: test concentration not given here. The following applies: HepG2 mitochondrial potential, higher = more signal.
The nature of assay [7]: JC-1 mitochondrial signal, unstimulated adipocytes – cell-based, JC-1 fluorescence, 3T3-L1 adipocytes, 24 h, 100 nL compound, profiling panel (AID 1168). Further: test concentration not given here. The following applies: JC-1 mitochondrial fluorescence, higher = more signal, called active from +8 up or from −8 down.
The nature of assay [8]: JC-1 mitochondrial signal, unstimulated myeloma cells – cell-based, JC-1 fluorescence, RPMI8226, 24 h, 100 nL compound, profiling panel (AID 1169). Further: test concentration not given here. Particulars: JC-1 mitochondrial potential fluorescence, higher = more signal.
Assay [9] is described as follows: JC-1 mitochondrial signal, unstimulated MM1S myeloma – cell-based, JC-1 fluorescence, 24 h, 100 nL compound, profiling panel (AID 1170). Further: test concentration not given here. The following applies: MM1S mitochondrial potential, higher = more signal.
Assay [10] in a line: resazurin metabolic signal in A549 cells – cell-based, resazurin fluorescence, 24 h, PK04 Diversity Set, profiling panel (AID 1171). Further: test concentration not given here. Particulars: A549 viability, higher = more signal, called active from +8 up or from −8 down. On the technique in general: The colour change of resazurin is a common sign of viable cells or microbes.
Assay [11] in a line: resazurin metabolic signal in HepG2 cells – cell-based, resazurin fluorescence, 24 h, PK04 Diversity Set, profiling panel (AID 1172). Further: test concentration not given here. Particulars: HepG2 viability, higher = more signal.
A short description of assay [12]: budding yeast growth changes without added modifier – OD600, strain BY4716, 24 h, basal condition, primary screen (AID 1173). Particulars: S. cerevisiae BY4716 growth, OD600, 24 h; higher = more signal, called active from +8 up or from −8 down.
Assay [13] can be described thus: viability profiling in MM1S myeloma cells – cell-based, resazurin fluorescence, basal, 24 h, PK04 Diversity Set, profiling panel (AID 1174). Further: test concentration not given here. The following applies: higher = more signal, called active from +8 up or from −8 down.
Assay [14] addresses Dihydroorotate dehydrogenase (quinone), mitochondrial (Plasmodium falciparum (isolate 3D7)) (UniProt Q08210). Description: inhibition of P. falciparum DHODH – biochemical, C-terminal His tag, absorbance 600 nm, primary screen (AID 1175).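 Further: recombinant parasite enzyme with a five histidine tag at its C terminus; test concentration not given here.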 The following applies: PfDHODH enzyme, DCIP absorbance 600 nm; higher = more signal, called active from +8 up or from −8 down.
Assay [15] in a line: inhibition of PAO1 biofilm formation – strain PAO1, LB-PBS medium, absorbance 600 nm, primary screen (AID 1176). Further: test concentration not given here. Particulars: P. aeruginosa PAO1 growth/biofilm, A600, 12 h; higher = more signal.
A short description of assay [16]: growth modulation of vineyard yeast isolate – strain RM11-1a, OD600, basal, 24 h, primary screen (AID 1177).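 Further: cultures grown under basal conditions with no added stressor; test concentration not given here.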 Particulars: S. cerevisiae RM11-1a growth, OD600, 24 h; higher = more signal, called active from +8 up or from −8 down.
The nature of assay [17]: growth of efflux-deficient E. coli DRC39 – strain DRC39, OD650, 24 h, E. coli filamentation inducers, primary screen (AID 1178).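 Further: growth measured as culture turbidity by optical density at 650 nm; test concentration not given here.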 Particulars: E. coli DRC39 acrAB, higher = more signal, called active from +8 up or from −8 down.
Assay [18] in a line: growth of efflux-deficient E. coli DRC39 – strain DRC39, OD650, 48 h, E. coli filamentation inducers, primary screen (AID 1179).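 Further: screen aims at cell division blockers that make cells filament.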 Particulars: E. coli DRC39 delta-acrAB growth, higher = more signal, called active from +8 up or from −8 down.
Assay [19] can be described thus: viability profiling in RPMI8226 myeloma cells – cell-based, resazurin fluorescence, basal, 24 h, PK04 Diversity Set, profiling panel (AID 1180).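 Further: RPMI8826 multiple myeloma cell line at 5000 cells per well; test concentration not given here.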 Particulars: higher = more signal.
The target in assay [20] is E3 ubiquitin-protein ligase XIAP (Homo sapiens) (UniProt P98170). The experiment in a line: small molecules binding XIAP protein – biophysical, small-molecule microarray, fluorescence 635 nm, primary screen (AID 1181).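 Further: score merges 667 nm emission and signal to noise over triplicate slides.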 Particulars: higher = more signal.

Values joined by “and” are separate entries in the source; they are usually repeats but may differ in a detail not shown here. Equal values may be shown once. Active and inactive are the calls of the source. Unless noted, how the calls were made is not given here.

Sequence of E3 ubiquitin-protein ligase XIAP (Homo sapiens) (P98170 whole entry, looked up): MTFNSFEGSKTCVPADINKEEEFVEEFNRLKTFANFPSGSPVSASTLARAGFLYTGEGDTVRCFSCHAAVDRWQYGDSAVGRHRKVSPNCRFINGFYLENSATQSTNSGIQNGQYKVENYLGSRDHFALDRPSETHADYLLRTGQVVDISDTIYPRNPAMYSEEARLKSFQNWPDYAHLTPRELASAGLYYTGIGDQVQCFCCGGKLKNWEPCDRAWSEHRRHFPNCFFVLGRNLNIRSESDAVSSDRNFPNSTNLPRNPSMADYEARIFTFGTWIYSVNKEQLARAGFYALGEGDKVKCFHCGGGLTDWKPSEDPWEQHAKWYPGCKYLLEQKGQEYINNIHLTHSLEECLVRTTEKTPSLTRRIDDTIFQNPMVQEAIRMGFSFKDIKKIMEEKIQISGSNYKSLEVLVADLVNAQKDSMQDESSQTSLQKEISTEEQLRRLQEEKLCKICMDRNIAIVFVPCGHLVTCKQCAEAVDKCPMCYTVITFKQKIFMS
Sequence of Dihydroorotate dehydrogenase (quinone), mitochondrial (Plasmodium falciparum (isolate 3D7)) (Q08210 whole entry, looked up): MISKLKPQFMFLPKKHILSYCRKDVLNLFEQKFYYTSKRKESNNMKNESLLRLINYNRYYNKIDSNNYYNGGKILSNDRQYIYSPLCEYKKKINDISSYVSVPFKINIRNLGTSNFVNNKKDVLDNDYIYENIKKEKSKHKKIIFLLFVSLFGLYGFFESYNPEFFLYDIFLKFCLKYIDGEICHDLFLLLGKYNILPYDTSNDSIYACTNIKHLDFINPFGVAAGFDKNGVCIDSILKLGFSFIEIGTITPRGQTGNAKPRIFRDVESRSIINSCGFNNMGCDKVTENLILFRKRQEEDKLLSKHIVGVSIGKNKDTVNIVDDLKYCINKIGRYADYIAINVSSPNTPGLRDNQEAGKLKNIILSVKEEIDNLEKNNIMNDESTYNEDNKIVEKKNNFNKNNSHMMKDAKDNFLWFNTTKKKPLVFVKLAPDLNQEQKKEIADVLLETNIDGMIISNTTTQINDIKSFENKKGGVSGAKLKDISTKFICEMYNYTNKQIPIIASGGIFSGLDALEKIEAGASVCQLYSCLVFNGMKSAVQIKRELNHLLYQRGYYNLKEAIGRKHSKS

As for `CC(C)CON=C1C[C@@H](O)[C@@H](O)[C@@H]2[C@@H]3C(=O)N(c4cccc(Oc5ccccc5)c4)C(=O)[C@@H]3CC[C@H]12`, the z-score in assay [1] was 0.259; in [2], 0.425; in assay [3], -0.641; in assay [4], 0.957; in [5] it was -0.0145; in [6] it was 1.34. The z-score in assay [7] was 0.461 (inactive); in assay [8], 0.288; in assay [9], -0.309; in assay [10], -0.0819 (inactive); in assay [11] it was 0.608; in [12], 0.121 (inactive). The z-score was 0.768 (inactive) in [13]; 0.34 (inactive) in [15]; 0.79 (inactive) in assay [16]; 0.85 (inactive) in [17]; 0.0947 (inactive) in [18]; 1.33 in assay [19]. For the same molecule, the values for the composite z-score in assay [14] and in assay [20] were -0.564 (inactive) and -0.055, respectively.

In the case of `COC(=O)C1=C(C)N(Cc2ccccc2)C2=C3C(=O)N(C)C(=O)[C@@H]3[C@@](O)(C(=O)OC)C(=O)N2[C@@H]1c1ccccc1`, the z-score in assay [1] is 0.77 and 0.914; in assay [2] it was -0.159 and 0.143; in [3], 0.215 and 1.05; in assay [4] it was -0.607 and -0.213; in [5], 0.0606 and 0.359; in assay [6], 0.981 and 0.11. The z-score in assay [7] was -0.531 (inactive) and 0.96 (inactive); in assay [8] it was 0.134 and -0.542; in assay [9] it was 0.739 and 0.467; in assay [10], 1.18 (inactive) and -1.08 (inactive); in assay [11], 0.498 and -1.16; in [12], -0.816 (inactive) and -1.23 (inactive). In addition, the z-score in assay [13] was 0.92 (inactive) and -0.281 (inactive); in [15] it was -0.27 (inactive) and 0.0039 (inactive); in assay [16], -0.544 (inactive) and -2.42 (inactive); in [17], 0.448 (inactive) and -0.0247 (inactive); in assay [18] it was 0.275 (inactive) and 0.0957 (inactive); in assay [19], 0.922 and -0.377. Also, the composite z-score was -0.105 (inactive) and -0.613 (inactive) in assay [14]; -0.0622 and -0.0848 in [20].

For `C=CCN(CCCC)C(=O)C(c1cccs1)N(C(=O)/C=C\C(=O)O)c1ccc(CCO)cc1` (stereo not given), the z-score in assay [1] is -0.178 and 0.505; in assay [2], -0.0575 and -0.458; in [3], 0.267 and 1.02; in [4], 1.72 and 1.52; in assay [5], 0.657 and -0.192; in assay [6] it was 0.484 and -0.279. Further, the z-score in [7] was -0.527 (inactive) and 0.0402 (inactive); in [8], -0.996 and 0.19; in assay [9], -0.874 and -0.407; in assay [10] it was 0.0696 (inactive) and -0.0804 (inactive); in assay [11] it was -0.289 and -0.837; in assay [12], -0.561 (inactive) and -0.0853 (inactive). Also, the z-score in [13] was -0.508 (inactive) and -2.49 (inactive); in [15], -0.208 (inactive) and -0.469 (inactive); in [16], 0.24 (inactive) and 0.473 (inactive); in [17], 0.596 (inactive) and 0.709 (inactive); in [18], 0.597 (inactive) and 0.915 (inactive); in assay [19], -0.213 and -0.931. Besides, the composite z-score in [14] is -0.133 (inactive) and 0.117 (inactive); in assay [20] it was -0.102 and 0.0641.

With `COC(=O)C1=C(C)N(Cc2ccccc2)[C@]23O[C@](C(=O)OC)(C(=O)N2[C@@H]1c1ccccc1)[C@H]1C(=O)N(c2ccccc2)C(=O)[C@H]13`, the z-score is 0.0342 and 1.13 in assay [1]; 0.513 and 1.12 in assay [2]; -0.254 and -0.339 in [3]; 0.149 and 0.0697 in assay [4]; -0.483 and 0.292 in [5]; 0.369 and 0.573 in assay [6]. Also, the z-score was 0.658 (inactive) and 0.885 (inactive) in assay [7]; -0.749 and -0.197 in [8]; 0.702 and 0.235 in assay [9]; 0.376 (inactive) and -0.0028 (inactive) in assay [10]; 0.652 and 1.12 in assay [11]; -1.07 (inactive) and -1.3 (inactive) in [12]. In addition, the z-score was 0.965 (inactive) and -0.165 (inactive) in assay [13]; -0.2 (inactive) in [15]; -0.215 (inactive) and 0.133 (inactive) in assay [16]; -0.308 (inactive) and 0.166 (inactive) in [17]; -0.306 (inactive) and 0.155 (inactive) in assay [18]; 0.709 and 0.102 in [19]. The composite z-score is -0.047 (inactive) and -0.335 (inactive) in [14]; -0.0346 and -0.316 in assay [20].

For the molecule `C=CCN(Cc1ccccc1)C(=O)C1N(c2c(Cl)cccc2CO)C(=O)C2C(C(=O)O)C3C=CC21O3` (stereo not given), the z-score in assay [1] was 1.45 and -0.228; in assay [2] it was 0.38 and 0.802; in assay [3], 1.07 and 0.0456; in [4] it was 2.15 and 0.815; in [5] it was 0.381 and -0.937; in [6] it was 0.992 and -1.25. Moreover, the z-score is 1.53 (inactive) and -0.0316 (inactive) in [7]; -0.817 and -0.0516 in [8]; 1.03 and 0.278 in assay [9]; 2.19 (inactive) and -0.851 (inactive) in assay [10]; 0.753 and -0.367 in [11]; -2.14 (inactive) and -0.245 (inactive) in [12]. Moreover, the z-score in [13] was 1.33 (inactive) and -0.324 (inactive); in [15], -0.236 (inactive) and -0.329 (inactive); in assay [16], -3.44 (inactive) and 0.92 (inactive); in [17], 2.24 (inactive) and -0.745 (inactive); in [18], 2.55 (inactive) and -0.89 (inactive); in assay [19] it was 0.565 and -0.662. The composite z-score was -0.33 (inactive) and 0.994 (inactive) in [14]; 0.0379 and -0.051 in [20].

For the molecule `CC(=O)OC[C@H]1O[C@H](C#CC(C)(C)C)C=C[C@@H]1OC(C)=O`, the z-score is -0.327 in [1]; -0.274 in assay [2]; -0.24 in assay [3]; -3.02 in assay [4]; -1.73 in assay [5]; -0.888 in assay [6]. For the same molecule, the z-score is 0.386 (inactive) in [7]; -0.776 in assay [8]; 0.085 in assay [9]; -0.595 (inactive) in assay [10]; -0.374 in assay [11]; -0.854 (inactive) in assay [12]. Further, the z-score in assay [13] was -0.756 (inactive); in assay [15], -0.151 (inactive); in assay [16], -0.066 (inactive); in assay [17] it was 0.545 (inactive); in assay [18], 0.221 (inactive); in [19], -0.26. Besides, the composite z-score in assay [14] was -0.187 (inactive); in [20], 0.0237.

As for `COC(=O)C1=C(C)N(Cc2ccccc2)C2=C(C(C)=O)C[C@@](O)(C(=O)OC)C(=O)N2[C@@H]1c1ccccc1`, the z-score was -0.112 and 0.965 in assay [1]; 0.501 and 0.0527 in assay [2]; -0.491 and 0.55 in assay [3]; 1.11 and 0.699 in [4]; -0.0117 and 1 in assay [5]; 0.931 and 0.372 in assay [6]. Also, the z-score in assay [7] is 0.227 (inactive) and -0.00623 (inactive); in [8] it was 0.689 and -0.71; in [9] it was -0.16 and -0.174; in assay [10], 1.25 (inactive) and 1.03 (inactive); in assay [11] it was 0.5 and 0.54; in assay [12], -1.89 (inactive) and -2.55 (inactive). In addition, the z-score is -1.51 (inactive) and 0.956 (inactive) in assay [13]; 0.781 (inactive) in assay [15]; -1.29 (inactive) and -2.02 (inactive) in assay [16]; -0.0507 (inactive) and 0.915 (inactive) in assay [17]; 0.0063 (inactive) and -1.49 (inactive) in assay [18]; 1.28 and 0.192 in [19]. The composite z-score in [14] was -0.557 (inactive) and -0.986 (inactive); in [20], 0.215 and -0.005.
